We go through 5 compounds from PubChem BioAssay (EPA / NIEHS).

Read-out in assay [1]: TIMP metallopeptidase inhibitor 2 (TIMP2), TIMP2 (gene 7077)
Kind of assay: BSK_KF3CT_TIMP2: BioMAP Diversity Plus: KF3CT Assay for TIMP metallopeptidase inhibitor 2 (TIMP2) Biomarker Activity (AID 2283071). The note with it: primary human keratinocytes with fibroblasts; actives raise or lower the signal. In a few lines:
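Human primary keratinocyte/foreskin fibroblast co-culture dosed with chemical and sampled at 24 h. TIMP-2 levels quantified by ELISA; bidirectional fitting against DMSO negative control as baseline.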

Read-out in assay [2]: C-C motif chemokine 2 (Homo sapiens) (UniProt P13500)
Nature of the assay: BSK_KF3CT_MCP1: BioMAP Diversity Plus: KF3CT Assay for Monocyte Chemoattractant Protein 1 (MCP1/CCL2) Biomarker Activity (AID 2283073). The settings on record: primary human keratinocytes with fibroblasts; actives raise or lower the signal. In a few lines: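 Keratinocytes and foreskin fibroblasts were co-cultured, dosed with chemical, and sampled 24 h later. MCP-1 was quantified by ELISA, and the endpoint was analyzed with bidirectional fitting using DMSO as negative control.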

Read-out in assay [3]: Matrix Metallopeptidase 9 (MMP9), MMP9 (gene 4318)
Kind of assay: BSK_KF3CT_MMP9: BioMAP Diversity Plus: KF3CT Assay for Matrix Metallopeptidase 9 (MMP9) Biomarker Activity (AID 2283074).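 As to AC50: MMP9 protein level quantified by ELISA in the co-culture.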 The note with it: primary human keratinocytes with fibroblasts; actives raise or lower the signal. In a few lines: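 Human keratinocyte/foreskin fibroblast co-culture; compound added; 24 h; MMP-9 by ELISA; bidirectional fit vs DMSO baseline.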

Read-out in assay [4]: urokinase plasminogen activator (uPA), PLAU (gene 5328)
Kind of assay: BSK_KF3CT_uPA: BioMAP Diversity Plus: KF3CT Assay for urokinase plasminogen activator (uPA) Biomarker Activity (AID 2283075). The note with it: primary human keratinocytes with fibroblasts; actives raise or lower the signal. In a few lines:
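ELISA readout of uPA, analyzed for signal gain or loss relative to DMSO, from a human primary keratinocyte–foreskin fibroblast co-culture measured 24 h after chemical treatment.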

Read-out in assay [5]: E-selectin (Homo sapiens) (UniProt P16581)
Nature of the assay: BSK_LPS_Eselectin: BioMAP Diversity Plus: LPS Assay for Eselectin Biomarker Activity (AID 2283077). The note with it: primary human HUVEC with PBMC; actives raise or lower the signal. In a few lines: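 Signal of E-selectin, detected by ELISA, served as the endpoint; cells were umbilical vein endothelium with PBMC, read 24 h after treatment. DMSO defined baseline, and both increases and decreases were fitted.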

Read-out in assay [6]: Interleukin-8 (IL8), CXCL8 (gene 3576)
Nature of the assay: BSK_LPS_IL8: BioMAP Diversity Plus: LPS Assay for Interleukin-8 (IL8) Biomarker Activity (AID 2283078). The settings on record: primary human HUVEC with PBMC; actives raise or lower the signal. In a few lines:
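Endothelial cells and PBMC from human donors are co-cultured, treated with chemicals and LPS, then assayed for IL-8 by ELISA after 24 h. Parallel SRB staining (0.1% SRB after 10% TCA fixation, 560 nm) flags cytotoxicity.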

Assay [7] in a line: BSK_LPS_SRB: Viability Assessment in the BioMAP Diversity Plus: LPS Assay (AID 2283079).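 Also: total protein by sulforhodamine B absorbance as a cytotoxicity measure; measured one day after compound addition; fitted in both directions against DMSO so loss or gain of signal counts.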 The settings on record: primary human HUVEC with PBMC. In a few lines: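 Overt cytotoxicity was gauged by sulforhodamine B total-protein staining in a primary human vascular endothelial and mononuclear cell co-culture 24 h post-dosing. Activity was fitted in both directions relative to DMSO.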

Read-out in assay [8]: Monocyte Chemoattractant Protein-1 (MCP1), CCL2 (gene 6347)
Kind of assay: BSK_LPS_MCP1: BioMAP Diversity Plus: LPS Assay for Monocyte Chemoattractant Protein-1 (MCP1) Biomarker Activity (AID 2283081).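 As to AC50: secreted MCP-1 protein quantified by ELISA in culture supernatant.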 The settings on record: primary human HUVEC with PBMC; actives raise or lower the signal. In a few lines: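 LPS-stimulated HUVEC/PBMC co-culture; chemical, 24 h; MCP-1 by ELISA; bidirectional fit vs DMSO; cytotoxicity via SRB (0.1% stain, 10% TCA fix, 560 nm) in parallel wells.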

A short description of assay [9]: BSK_LPS_PGE2: BioMAP Diversity Plus: LPS Assay for Prostaglandin E2 (PGE2) Biomarker Activity (AID 2283082). The note with it: primary human HUVEC with PBMC; actives raise or lower the signal. In a few lines: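 HUVEC plus PBMC co-culture stimulated with LPS; secreted PGE2 quantified by ELISA 24 h after chemical dosing. Activity fitted bidirectionally against DMSO as negative control and baseline; parallel SRB total-protein staining served as cytotoxicity check.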

Read-out in assay [10]: Macrophage colony-stimulating factor (MCSF), CSF1 (gene 1435)
Nature of the assay: BSK_LPS_MCSF: BioMAP Diversity Plus: LPS Assay for Macrophage colony-stimulating factor (MCSF) Biomarker Activity (AID 2283083). The note with it: primary human HUVEC with PBMC; actives raise or lower the signal. In a few lines:
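Compound is added to a human vascular primary co-culture of umbilical vein endothelium and blood mononuclear cells. After 24 h, M-CSF is quantified by ELISA. Signal changes are fitted in both directions against DMSO.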

Read-out in assay [11]: Tissue Factor, F3 (gene 2152)
Kind of assay: BSK_LPS_TissueFactor: BioMAP Diversity Plus: LPS Assay for Tissue Factor Biomarker Activity (AID 2283084). The note with it: primary human HUVEC with PBMC; actives raise or lower the signal. In a few lines:
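In this co-culture system of umbilical vein endothelium with PBMC, stimulated with LPS, cell-surface CD142 is detected by ELISA at 24 h. Endpoint values derive from bidirectional fitting, DMSO serving as baseline.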

Read-out in assay [12]: Tumor necrosis factor (Homo sapiens) (UniProt P01375)
Nature of the assay: BSK_LPS_TNFa: BioMAP Diversity Plus: LPS Assay for Tumour Necrosis Factor alpha (TNFa) Biomarker Activity (AID 2283085). The settings on record: primary human HUVEC with PBMC; actives raise or lower the signal. In a few lines:
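Human umbilical vein endothelial cells co-cultured with PBMC were exposed to test chemical and TNFa measured by ELISA 24 h after dosing. Bidirectional curve fitting was done relative to DMSO as negative control and baseline.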

Read-out in assay [13]: Vascular cell adhesion molecule 1 (VCAM1), VCAM1 (gene 7412)
Nature of the assay: BSK_LPS_VCAM1: BioMAP Diversity Plus: LPS Assay for Vascular cell adhesion molecule 1 (VCAM1) Biomarker Activity (AID 2283086). The settings on record: primary human HUVEC with PBMC; actives raise or lower the signal. In a few lines: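 Human umbilical vein endothelial cells co-cultured with peripheral blood mononuclear cells under LPS stimulation were exposed to test chemical for 24 h. VCAM-1 levels were then measured by ELISA, with bidirectional curve fitting relative to DMSO as negative control and baseline.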

Read-out in a further assay: CD38, CD38 (gene 952)
Nature of the assay: BSK_SAg_CD38: BioMAP Diversity Plus: SAg Assay for CD38 Biomarker Activity (AID 2283087). The note with it: primary human HUVEC with PBMC; actives raise or lower the signal. In a few lines:
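Fluorescence ELISA of cell-surface CD38 served as the read-out, with either increase or decrease fitted against DMSO controls. Cells were a human umbilical vein endothelium plus PBMC co-culture under SEB/TSST-1 stimulation, measured 24 h after dosing.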

Read-out in the next assay: CD40, CD40 (gene 958)
Nature of the assay: BSK_SAg_CD40: BioMAP Diversity Plus: SAg Assay for CD40 Biomarker Activity (AID 2283088). The note with it: primary human HUVEC with PBMC; actives raise or lower the signal. In a few lines:
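Fluorescence ELISA read-out of CD40 from umbilical vein endothelium plus peripheral blood mononuclear cells, sampled 24 h after dosing. Values come from bidirectional curve fitting with DMSO as baseline.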

Read-out in a further assay: CD69, CD69 (gene 969)
Nature of the assay: BSK_SAg_CD69: BioMAP Diversity Plus: SAg Assay for CD69 Biomarker Activity (AID 2283089).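 As to AC50: cell surface CD69 protein quantified by ELISA with fluorescence detection.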 The settings on record: primary human HUVEC with PBMC; actives raise or lower the signal. In a few lines: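 Endothelial/PBMC co-culture; chemical added; 24 h incubation; CD69 ELISA with fluorescence detection; bidirectional fit vs DMSO.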

Read-out in assay [14]: Monocyte Chemoattractant Protein-1 (MCP1), CCL2 (gene 6347)
Kind of assay: BSK_SAg_MCP1: BioMAP Diversity Plus: SAg Assay for Monocyte Chemoattractant Protein-1 (MCP1) Biomarker Activity (AID 2283090). The note with it: primary human HUVEC with PBMC; actives raise or lower the signal. In a few lines: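 MCP-1 levels in the endothelial–PBMC SAg co-culture were quantified by ELISA at 24 h post-dosing; both increases and decreases versus DMSO scored. Cytotoxicity monitored by SRB total protein in parallel cultures.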

Read-out in assay [15]: Interleukin-1 alpha (IL1a), IL1A (gene 3552)
Nature of the assay: BSK_LPS_IL1a: BioMAP Diversity Plus: LPS Assay for Interleukin-1 alpha (IL1a) Biomarker Activity (AID 2283080). The note with it: primary human HUVEC with PBMC; actives raise or lower the signal. In a few lines: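 Measured: IL-1 alpha via ELISA at 24 h in LPS-activated human umbilical vein endothelium–PBMC co-culture. Baseline: DMSO, bidirectional fitting.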

Read-out in assay [16]: Transforming growth factor beta 1 (TGFb1), TGFB1 (gene 7040)
Nature of the assay: BSK_KF3CT_TGFb1: BioMAP Diversity Plus: KF3CT Assay for Transforming growth factor beta 1 (TGFb1) Biomarker Activity (AID 2283072). The settings on record: primary human keratinocytes with fibroblasts; actives raise or lower the signal. In a few lines:
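Human keratinocyte plus foreskin fibroblast primary co-culture, dosed with chemical for 24 h. TGF-b1 quantified by ELISA. Activity fitted bidirectionally against DMSO negative control as baseline.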

Several values for one entry are separate records, joined by “and”; a condition that tells them apart may be missing. Equal entries are not always repeated. A structure can be active in one record and inactive in another. Activity calls are given as the source filed them. The calls were made as follows: active = hit-call score of the fitted dose curve at least 0.9, where 1 is the maximum; inactive = score below 0.9.

Chain of Tumor necrosis factor (Homo sapiens) (P01375 whole entry, looked up): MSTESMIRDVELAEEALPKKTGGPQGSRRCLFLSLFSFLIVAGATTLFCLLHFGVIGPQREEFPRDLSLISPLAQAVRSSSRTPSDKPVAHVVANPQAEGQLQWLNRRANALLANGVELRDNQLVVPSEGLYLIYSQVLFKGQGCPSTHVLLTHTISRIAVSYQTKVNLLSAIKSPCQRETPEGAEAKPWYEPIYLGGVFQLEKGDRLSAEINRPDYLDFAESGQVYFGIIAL
Chain of E-selectin (Homo sapiens) (P16581 whole entry, looked up): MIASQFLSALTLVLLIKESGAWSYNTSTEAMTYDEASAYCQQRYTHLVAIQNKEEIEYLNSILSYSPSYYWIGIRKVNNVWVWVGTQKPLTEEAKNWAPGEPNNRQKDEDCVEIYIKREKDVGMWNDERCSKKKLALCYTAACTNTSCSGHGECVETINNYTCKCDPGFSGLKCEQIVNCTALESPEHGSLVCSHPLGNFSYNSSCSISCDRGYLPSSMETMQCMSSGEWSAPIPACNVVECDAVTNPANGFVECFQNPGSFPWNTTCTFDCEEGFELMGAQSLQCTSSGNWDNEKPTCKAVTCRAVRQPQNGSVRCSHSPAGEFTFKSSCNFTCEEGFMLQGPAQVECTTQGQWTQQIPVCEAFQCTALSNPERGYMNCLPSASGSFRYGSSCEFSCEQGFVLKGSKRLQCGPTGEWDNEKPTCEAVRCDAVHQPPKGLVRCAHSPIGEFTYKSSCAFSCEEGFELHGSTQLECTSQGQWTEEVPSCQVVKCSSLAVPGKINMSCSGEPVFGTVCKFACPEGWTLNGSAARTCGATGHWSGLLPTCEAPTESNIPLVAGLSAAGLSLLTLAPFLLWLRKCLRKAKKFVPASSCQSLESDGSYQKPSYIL

As a reminder, the AC50 is the midpoint of the concentration-response curve, whichever way the signal moves. For `c1ccc(OCCOc2ccccc2)cc1`, the result in assay [1], in [2], in assay [3], in assay [4], in assay [5] and in assay [6] was inactive. The outcome in assay [7], in [8], in assay [9], in [10], in assay [11] and in [12] was inactive. Besides, the outcome in assay [13] was “inactive”; with CD38, CD38 (gene 952), “inactive”; in the assay with CD40, CD40 (gene 958), “inactive”; with CD69, CD69 (gene 969), “inactive”; in [14] it was “inactive”. Further, the AC50 in [11] was 5.17 µM (active); with CD38, CD38 (gene 952) it was 1.49 µM (active).

Turning to `CC(C)(CO)CO`, the result in assay [1], in assay [2], in assay [3], in [4], in [5] and in assay [6] was inactive. Moreover, the result in [7], in [8], in assay [9], in [10], in [11] and in assay [12] was inactive. The outcome was “inactive” in assay [13]; “inactive” with CD38, CD38 (gene 952); “inactive” in the assay with CD40, CD40 (gene 958); “inactive” with CD69, CD69 (gene 969); “inactive” in [14].

With `OCC(F)(OC(F)(F)C(F)(OC(F)(F)C(F)(F)C(F)(F)F)C(F)(F)F)C(F)(F)F` (stereo unspecified), the concentration at half-maximal activity (AC50) in [1] was 5.58 µM (active) and 5.62 µM (active); in [2], 5.14 µM (active); in assay [3] it was 5.19 µM (active) and 3.33 µM (active); in assay [4] it was 5.49 µM (active) and 3.33 µM (active); in [5], 5.03 µM (active) and 3.77 µM (active); in assay [15], 5.01 µM (active) and 4.53 µM (active). Besides, the concentration at half-maximal activity (AC50) in assay [9] was 5.49 µM (active) and 5.04 µM (active); in assay [12] it was 5.64 µM (active) and 5.47 µM (active); in assay [13], 5.05 µM (active); with CD40, CD40 (gene 958) it was 2.38 µM (active) and 2.34 µM (active); in the assay with CD69, CD69 (gene 969), 3.33 µM (active) and 713 nM (active); in [14] it was 2.27 µM (active) and 1.92 µM (active). Also, the outcome in assay [2], in assay [6], in assay [7], in assay [8], in assay [10] and in assay [11] was inactive. In addition, the outcome in [13] is “inactive”; with CD38, CD38 (gene 952), “inactive”.

`O=S(=O)(O)C(F)(F)C(F)(F)OC(F)(F)C(F)(F)F`: the result in assay [1], in assay [2], in assay [3], in assay [4], in assay [5] and in assay [7] was inactive. Also, the result in [8], in assay [9], in assay [10], in assay [11], in assay [12] and in assay [13] was inactive. Also, the outcome was “inactive” with CD38, CD38 (gene 952); “inactive” with CD40, CD40 (gene 958); “inactive” with CD69, CD69 (gene 969); “inactive” in assay [14]. Moreover, the half-maximal activity concentration (AC50) in assay [6] was 30 µM (active) and 10 µM (active).

As for `C=CC(=O)OCC(CO)(COC(=O)C=C)COC(=O)C=C`, the AC50 in [1] is 529 nM (active); in assay [16] it was 0.415 µM (active); in [2], 5.44 µM (active); in assay [3] it was 400 nM (active); in assay [4], 685 nM (active); in [5], 311 nM (active). Besides, the AC50 in assay [6] was 3.97 µM (active); in [7], 0.749 µM (active); in assay [8], 0.0816 µM (active); in [9], 118 nM (active); in assay [10] it was 0.379 µM (active); in assay [11] it was 0.576 µM (active). Moreover, the AC50 in assay [12] was 163 nM (active); in assay [13] it was 0.14 µM (active); with CD38, CD38 (gene 952) it was 0.34 µM (active); with CD40, CD40 (gene 958) it was 696 nM (active); with CD69, CD69 (gene 969), 384 nM (active); in assay [14] it was 686 nM (active).
